Data: PMC7862700, “An all-to-all approach to the identification of sequence-specific readers for epigenetic DNA modifications on cytosine”

What was measured:
Assay in all cases: DAPPL (digital affinity profiling via proximity ligation, sequencing); 10 mM Tris-HCl pH 7.5, 50 mM NaCl, 1 mM DTT, 4% glycerol, room temperature, 30 min; GST-TFs on glutathione beads, 16-mer random dsDNA library, 0.1% formaldehyde crosslink after washing; high values mean tight binding
FLI1 = biological target: T1, FLI1 (Homo sapiens, UniProt Q01543 1-452); conditions: protein: recombinant; tags: N-terminal GST; dsDNA, one strand shown
T1 sequence: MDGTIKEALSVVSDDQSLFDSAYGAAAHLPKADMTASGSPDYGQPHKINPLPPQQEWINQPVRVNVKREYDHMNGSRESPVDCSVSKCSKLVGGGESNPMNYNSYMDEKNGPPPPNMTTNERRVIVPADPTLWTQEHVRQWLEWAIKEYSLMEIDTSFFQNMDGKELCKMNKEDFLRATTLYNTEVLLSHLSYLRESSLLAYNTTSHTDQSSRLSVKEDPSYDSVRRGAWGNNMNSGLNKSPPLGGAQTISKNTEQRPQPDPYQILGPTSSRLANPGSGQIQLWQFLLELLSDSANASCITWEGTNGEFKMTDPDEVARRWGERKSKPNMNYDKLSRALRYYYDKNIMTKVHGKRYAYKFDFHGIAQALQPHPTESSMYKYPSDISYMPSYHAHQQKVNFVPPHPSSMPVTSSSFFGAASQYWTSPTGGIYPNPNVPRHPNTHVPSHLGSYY
Procedure, shortened: (§1)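 Human transcription factors carrying a GST fusion were produced in yeast, bound to glutathione beads, tagged with DNA barcodes and pooled together with a tag-only sample. Each pool was held with 200 nmole of a random double-stranded 16-mer DNA library in Tris/NaCl/DTT/glycerol buffer for 30 min at room temperature, then washed, crosslinked in 0.1% formaldehyde, proximity-ligated with BsaI/T4 ligase (1 h, 37 °C), PCR-amplified and sequenced on an Illumina NextSeq500. Binding signal is the read frequency of each hexamer for a given factor divided by its frequency in the tag-only sample.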

ELK1 = biological target: T2, ELK1 (Homo sapiens, UniProt P19419 1-428); conditions: protein: recombinant; tags: N-terminal GST; dsDNA, one strand shown
T2 sequence: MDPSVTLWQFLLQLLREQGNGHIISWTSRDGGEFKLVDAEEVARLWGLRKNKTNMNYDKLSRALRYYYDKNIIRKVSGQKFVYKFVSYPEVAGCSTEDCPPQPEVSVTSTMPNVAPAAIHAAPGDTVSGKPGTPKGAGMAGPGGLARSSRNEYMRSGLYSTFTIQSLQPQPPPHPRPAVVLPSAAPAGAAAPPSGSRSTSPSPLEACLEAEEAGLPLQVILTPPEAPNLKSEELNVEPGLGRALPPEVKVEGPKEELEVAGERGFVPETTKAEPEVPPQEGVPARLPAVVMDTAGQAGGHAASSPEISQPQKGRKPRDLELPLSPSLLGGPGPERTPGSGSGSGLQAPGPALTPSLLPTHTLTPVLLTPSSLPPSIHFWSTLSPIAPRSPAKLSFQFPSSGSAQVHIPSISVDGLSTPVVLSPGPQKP
Procedure, shortened: as §1

GABPA = biological target: T3, GABPA (Homo sapiens, UniProt Q06546 1-454); conditions: protein: recombinant; tags: N-terminal GST; dsDNA, one strand shown
T3 sequence: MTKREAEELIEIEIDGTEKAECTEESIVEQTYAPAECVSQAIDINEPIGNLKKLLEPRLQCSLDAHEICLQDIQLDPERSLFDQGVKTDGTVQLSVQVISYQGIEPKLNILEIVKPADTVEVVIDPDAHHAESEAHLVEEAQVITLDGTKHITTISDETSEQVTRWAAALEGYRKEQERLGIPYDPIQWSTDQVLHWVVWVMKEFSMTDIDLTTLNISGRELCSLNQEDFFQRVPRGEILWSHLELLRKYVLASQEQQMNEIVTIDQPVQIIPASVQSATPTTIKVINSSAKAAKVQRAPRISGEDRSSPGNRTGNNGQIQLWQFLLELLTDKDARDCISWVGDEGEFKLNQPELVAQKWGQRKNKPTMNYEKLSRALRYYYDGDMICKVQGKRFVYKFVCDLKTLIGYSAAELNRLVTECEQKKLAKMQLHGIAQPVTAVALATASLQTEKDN
Procedure, shortened: as §1

ERG = biological target: T4, ERG (Homo sapiens, UniProt P11308 1-479); conditions: protein: recombinant; tags: N-terminal GST; dsDNA, one strand shown
T4 sequence: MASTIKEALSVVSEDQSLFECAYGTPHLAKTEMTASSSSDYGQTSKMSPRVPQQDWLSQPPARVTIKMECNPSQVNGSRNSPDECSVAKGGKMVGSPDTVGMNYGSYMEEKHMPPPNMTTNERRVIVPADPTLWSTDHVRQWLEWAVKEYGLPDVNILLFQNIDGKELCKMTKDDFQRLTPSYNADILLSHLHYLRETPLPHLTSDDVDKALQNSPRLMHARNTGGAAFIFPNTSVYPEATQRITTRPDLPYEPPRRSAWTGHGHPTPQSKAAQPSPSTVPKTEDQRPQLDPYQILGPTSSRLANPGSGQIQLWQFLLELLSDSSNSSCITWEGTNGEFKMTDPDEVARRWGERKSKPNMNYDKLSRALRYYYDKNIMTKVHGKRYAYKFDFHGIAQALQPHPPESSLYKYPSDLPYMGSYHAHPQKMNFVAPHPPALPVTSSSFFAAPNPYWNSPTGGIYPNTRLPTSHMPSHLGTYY
Procedure, shortened: as §1

ELF1 = ELF1 (Homo sapiens, UniProt P32519 1-619); conditions: protein: recombinant; tags: N-terminal GST; dsDNA, one strand shown
ELF1, sequence (P32519 whole entry): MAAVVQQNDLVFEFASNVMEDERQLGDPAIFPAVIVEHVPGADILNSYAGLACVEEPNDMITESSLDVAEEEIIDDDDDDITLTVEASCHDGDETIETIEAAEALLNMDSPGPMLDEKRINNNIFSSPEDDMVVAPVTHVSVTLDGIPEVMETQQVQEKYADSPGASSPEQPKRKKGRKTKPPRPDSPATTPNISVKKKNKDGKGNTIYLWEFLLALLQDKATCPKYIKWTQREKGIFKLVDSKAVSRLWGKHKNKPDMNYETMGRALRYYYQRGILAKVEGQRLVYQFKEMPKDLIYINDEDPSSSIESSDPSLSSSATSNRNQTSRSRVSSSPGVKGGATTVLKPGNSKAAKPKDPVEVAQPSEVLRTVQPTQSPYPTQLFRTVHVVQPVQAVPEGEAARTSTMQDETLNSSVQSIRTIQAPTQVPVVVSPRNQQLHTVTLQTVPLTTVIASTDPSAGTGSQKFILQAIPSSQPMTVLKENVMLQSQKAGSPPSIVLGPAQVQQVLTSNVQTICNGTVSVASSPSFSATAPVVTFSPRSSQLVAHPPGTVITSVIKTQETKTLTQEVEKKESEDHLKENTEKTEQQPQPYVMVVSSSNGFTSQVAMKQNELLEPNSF
Procedure, shortened: as §1

EHF = biological target: T5, EHF (Homo sapiens, UniProt Q9NZC4 1-300); conditions: protein: recombinant; tags: N-terminal GST; dsDNA, one strand shown
T5 sequence: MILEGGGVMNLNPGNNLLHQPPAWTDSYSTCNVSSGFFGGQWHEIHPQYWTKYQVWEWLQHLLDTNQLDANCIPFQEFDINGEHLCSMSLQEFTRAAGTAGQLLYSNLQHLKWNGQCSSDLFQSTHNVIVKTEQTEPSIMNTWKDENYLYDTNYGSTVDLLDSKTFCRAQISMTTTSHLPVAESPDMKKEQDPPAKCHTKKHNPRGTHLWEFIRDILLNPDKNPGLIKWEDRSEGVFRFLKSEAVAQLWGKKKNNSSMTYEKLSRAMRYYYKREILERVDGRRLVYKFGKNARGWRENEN
Procedure, shortened: as §1

SPI1 = SPI1 (Homo sapiens, UniProt P17947 1-270); conditions: protein: recombinant; tags: N-terminal GST; dsDNA, one strand shown
Procedure, shortened: as §1

SPIB = SPIB (Homo sapiens, UniProt Q01892 1-262); conditions: protein: recombinant; tags: N-terminal GST; dsDNA, one strand shown
SPIB, sequence (Q01892 whole entry): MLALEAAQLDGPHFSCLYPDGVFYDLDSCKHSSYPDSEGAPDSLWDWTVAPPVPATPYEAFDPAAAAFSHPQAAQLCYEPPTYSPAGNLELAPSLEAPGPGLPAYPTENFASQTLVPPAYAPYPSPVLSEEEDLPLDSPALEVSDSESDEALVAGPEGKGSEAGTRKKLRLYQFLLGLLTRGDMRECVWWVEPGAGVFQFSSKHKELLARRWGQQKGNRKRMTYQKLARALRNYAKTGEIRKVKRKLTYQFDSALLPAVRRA
Procedure, shortened: as §1

ELK3 = biological target: T6, ELK3 (Homo sapiens, UniProt P41970 1-407); conditions: protein: recombinant; tags: N-terminal GST; dsDNA, one strand shown
T6 sequence: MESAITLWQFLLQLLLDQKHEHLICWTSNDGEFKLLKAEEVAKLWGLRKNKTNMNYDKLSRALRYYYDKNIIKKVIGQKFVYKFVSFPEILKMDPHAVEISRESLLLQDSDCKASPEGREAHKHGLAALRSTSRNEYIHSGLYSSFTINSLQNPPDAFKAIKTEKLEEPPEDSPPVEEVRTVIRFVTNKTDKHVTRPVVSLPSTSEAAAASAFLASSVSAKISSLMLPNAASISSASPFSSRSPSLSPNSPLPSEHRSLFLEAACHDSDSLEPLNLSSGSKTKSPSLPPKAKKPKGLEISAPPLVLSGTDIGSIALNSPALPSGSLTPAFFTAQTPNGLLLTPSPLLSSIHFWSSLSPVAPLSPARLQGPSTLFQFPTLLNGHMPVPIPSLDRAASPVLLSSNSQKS
Procedure, shortened: as §1

FEV = biological target: T7, FEV (Homo sapiens, UniProt Q99581 1-238); conditions: protein: recombinant; tags: N-terminal GST; dsDNA, one strand shown
T7 sequence: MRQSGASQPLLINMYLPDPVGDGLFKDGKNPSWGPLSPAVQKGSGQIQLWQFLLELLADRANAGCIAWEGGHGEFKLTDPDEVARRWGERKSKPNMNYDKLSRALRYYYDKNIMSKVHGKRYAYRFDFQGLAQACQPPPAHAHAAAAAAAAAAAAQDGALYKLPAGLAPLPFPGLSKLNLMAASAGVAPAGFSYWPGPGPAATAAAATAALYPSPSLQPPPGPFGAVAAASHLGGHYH
Procedure, shortened: as §1

ETV5 = ETV5 (Homo sapiens, UniProt P41161 1-510); conditions: protein: recombinant; tags: N-terminal GST; dsDNA, one strand shown
ETV5, sequence (P41161 whole entry): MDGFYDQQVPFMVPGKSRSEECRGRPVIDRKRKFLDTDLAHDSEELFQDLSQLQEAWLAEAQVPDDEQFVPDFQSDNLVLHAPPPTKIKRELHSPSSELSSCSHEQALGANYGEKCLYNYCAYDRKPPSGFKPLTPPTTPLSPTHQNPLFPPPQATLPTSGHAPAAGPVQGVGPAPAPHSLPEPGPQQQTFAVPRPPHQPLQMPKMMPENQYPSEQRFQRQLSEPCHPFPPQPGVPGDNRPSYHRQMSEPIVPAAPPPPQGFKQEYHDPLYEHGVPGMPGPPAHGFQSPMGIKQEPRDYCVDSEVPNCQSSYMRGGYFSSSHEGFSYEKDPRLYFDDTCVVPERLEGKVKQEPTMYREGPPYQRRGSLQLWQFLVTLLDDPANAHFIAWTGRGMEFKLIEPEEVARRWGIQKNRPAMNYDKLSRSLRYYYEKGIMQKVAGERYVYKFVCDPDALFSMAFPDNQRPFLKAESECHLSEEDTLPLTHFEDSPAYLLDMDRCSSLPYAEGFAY
Procedure, shortened: as §1

HSF1 = HSF1 (Homo sapiens, UniProt Q00613 1-529); conditions: protein: recombinant; tags: N-terminal GST; chain copies: 3; dsDNA, one strand shown
HSF1, sequence (Q00613 whole entry): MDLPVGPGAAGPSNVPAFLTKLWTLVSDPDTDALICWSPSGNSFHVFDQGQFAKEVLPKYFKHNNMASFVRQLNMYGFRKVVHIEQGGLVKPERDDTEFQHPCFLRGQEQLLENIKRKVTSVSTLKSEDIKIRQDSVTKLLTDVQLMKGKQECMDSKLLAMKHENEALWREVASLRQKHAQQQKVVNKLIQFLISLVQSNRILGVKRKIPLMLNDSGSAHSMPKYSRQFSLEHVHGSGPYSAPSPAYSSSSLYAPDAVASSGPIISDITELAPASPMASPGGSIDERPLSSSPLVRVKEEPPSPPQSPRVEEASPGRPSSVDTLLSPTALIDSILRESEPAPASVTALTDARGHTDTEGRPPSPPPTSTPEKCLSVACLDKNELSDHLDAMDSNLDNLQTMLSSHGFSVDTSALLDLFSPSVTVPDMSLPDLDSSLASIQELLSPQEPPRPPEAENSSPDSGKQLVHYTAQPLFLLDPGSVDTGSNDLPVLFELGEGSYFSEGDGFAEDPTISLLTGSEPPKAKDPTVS
Procedure, shortened: as §1

SPIC = biological target: T8, SPIC (Homo sapiens, UniProt Q8N5J4 1-248); conditions: protein: recombinant; tags: N-terminal GST; dsDNA, one strand shown
T8 sequence: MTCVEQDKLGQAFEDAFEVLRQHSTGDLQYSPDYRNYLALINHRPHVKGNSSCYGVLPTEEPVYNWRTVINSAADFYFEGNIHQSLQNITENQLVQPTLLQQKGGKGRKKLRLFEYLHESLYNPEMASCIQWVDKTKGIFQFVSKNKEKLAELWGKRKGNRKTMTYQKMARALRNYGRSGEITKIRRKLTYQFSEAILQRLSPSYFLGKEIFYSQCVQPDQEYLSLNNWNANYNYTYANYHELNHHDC
Procedure, shortened: as §1

ELF4 = ELF4 (Homo sapiens, UniProt Q99607 1-663); conditions: protein: recombinant; tags: N-terminal GST; dsDNA, one strand shown
ELF4, sequence (Q99607 whole entry): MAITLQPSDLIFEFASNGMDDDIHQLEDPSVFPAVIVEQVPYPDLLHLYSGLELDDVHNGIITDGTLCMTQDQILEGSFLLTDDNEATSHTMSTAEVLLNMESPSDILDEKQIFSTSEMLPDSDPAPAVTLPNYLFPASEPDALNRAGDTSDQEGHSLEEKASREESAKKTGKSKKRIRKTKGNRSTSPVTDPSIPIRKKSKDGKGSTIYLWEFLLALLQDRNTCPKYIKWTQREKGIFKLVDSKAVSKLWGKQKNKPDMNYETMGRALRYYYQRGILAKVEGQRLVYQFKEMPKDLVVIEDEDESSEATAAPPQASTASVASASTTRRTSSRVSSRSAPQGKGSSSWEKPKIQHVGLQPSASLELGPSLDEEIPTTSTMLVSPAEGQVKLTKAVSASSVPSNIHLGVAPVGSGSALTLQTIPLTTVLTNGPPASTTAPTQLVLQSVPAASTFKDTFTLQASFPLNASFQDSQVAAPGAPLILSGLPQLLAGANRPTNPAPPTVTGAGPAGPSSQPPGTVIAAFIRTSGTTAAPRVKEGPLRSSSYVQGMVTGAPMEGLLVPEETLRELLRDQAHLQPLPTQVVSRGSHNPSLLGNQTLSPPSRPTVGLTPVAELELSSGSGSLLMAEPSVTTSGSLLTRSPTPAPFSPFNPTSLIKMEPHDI
Procedure, shortened: as §1

ELK4 = biological target: T9, ELK4 (Homo sapiens, UniProt P28324-2 1-405); conditions: protein: recombinant; tags: N-terminal GST; dsDNA, one strand shown
T9 sequence: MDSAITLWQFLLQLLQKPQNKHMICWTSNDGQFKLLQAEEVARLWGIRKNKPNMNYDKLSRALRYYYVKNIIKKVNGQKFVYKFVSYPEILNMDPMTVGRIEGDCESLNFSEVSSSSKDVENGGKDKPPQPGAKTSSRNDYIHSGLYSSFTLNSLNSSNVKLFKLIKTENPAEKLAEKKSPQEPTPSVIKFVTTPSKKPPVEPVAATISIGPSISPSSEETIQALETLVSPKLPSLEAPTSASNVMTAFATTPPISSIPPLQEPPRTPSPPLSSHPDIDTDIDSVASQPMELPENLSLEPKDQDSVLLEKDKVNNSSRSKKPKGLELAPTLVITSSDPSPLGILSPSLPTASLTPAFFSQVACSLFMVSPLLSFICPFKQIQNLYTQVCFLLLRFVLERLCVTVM
Procedure, shortened: as §1

ETV2 = biological target: T10, ETV2 (Homo sapiens, UniProt O00321 1-342); conditions: protein: recombinant; tags: N-terminal GST; dsDNA, one strand shown
T10 sequence: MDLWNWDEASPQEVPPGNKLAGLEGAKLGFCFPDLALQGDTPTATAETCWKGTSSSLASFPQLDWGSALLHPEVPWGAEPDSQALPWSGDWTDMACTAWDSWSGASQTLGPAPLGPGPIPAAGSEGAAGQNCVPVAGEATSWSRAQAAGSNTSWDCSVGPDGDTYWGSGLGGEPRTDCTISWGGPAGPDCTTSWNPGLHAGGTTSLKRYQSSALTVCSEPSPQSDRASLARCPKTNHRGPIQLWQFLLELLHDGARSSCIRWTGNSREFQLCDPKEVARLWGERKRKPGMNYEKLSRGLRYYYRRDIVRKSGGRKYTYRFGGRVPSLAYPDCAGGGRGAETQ
Procedure, shortened: as §1

CRX = CRX (Homo sapiens, UniProt O43186 1-299); conditions: protein: recombinant; tags: N-terminal GST; dsDNA, one strand shown
CRX, sequence (O43186 whole entry): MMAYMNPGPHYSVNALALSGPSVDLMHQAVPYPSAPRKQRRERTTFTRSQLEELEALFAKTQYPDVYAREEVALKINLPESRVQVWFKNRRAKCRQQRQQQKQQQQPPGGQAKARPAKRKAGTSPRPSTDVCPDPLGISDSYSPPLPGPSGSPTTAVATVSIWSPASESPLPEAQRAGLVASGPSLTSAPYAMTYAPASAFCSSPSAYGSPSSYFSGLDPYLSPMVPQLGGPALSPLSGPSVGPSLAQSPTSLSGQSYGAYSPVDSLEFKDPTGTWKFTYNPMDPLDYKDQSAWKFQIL
Procedure, shortened: as §1

ETV1 = ETV1 (Homo sapiens, UniProt P50549 1-477); conditions: protein: recombinant; tags: N-terminal GST; dsDNA, one strand shown
ETV1, sequence (P50549 whole entry): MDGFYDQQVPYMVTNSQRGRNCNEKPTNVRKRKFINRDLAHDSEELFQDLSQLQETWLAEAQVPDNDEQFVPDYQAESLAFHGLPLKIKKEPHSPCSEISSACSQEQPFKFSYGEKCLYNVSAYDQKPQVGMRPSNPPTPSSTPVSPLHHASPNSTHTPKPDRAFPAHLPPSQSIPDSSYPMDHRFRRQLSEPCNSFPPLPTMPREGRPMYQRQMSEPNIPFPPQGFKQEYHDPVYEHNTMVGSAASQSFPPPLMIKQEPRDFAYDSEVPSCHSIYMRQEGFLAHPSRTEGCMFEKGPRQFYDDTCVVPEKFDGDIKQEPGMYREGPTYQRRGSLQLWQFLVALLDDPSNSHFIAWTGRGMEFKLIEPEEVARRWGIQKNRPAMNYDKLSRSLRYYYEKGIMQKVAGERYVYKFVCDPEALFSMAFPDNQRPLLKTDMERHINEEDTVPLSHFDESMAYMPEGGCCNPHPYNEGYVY
Procedure, shortened: as §1

Which results are given for TAAGCC?
binding signal (FLI1): 1.15 fold enrichment (6-mer frequency, TF over GST control); binding signal (ELK1): 1.12 fold enrichment (6-mer frequency, TF over GST control); binding signal (GABPA): 1.19 fold enrichment (6-mer frequency, TF over GST control); binding signal (ERG): 1.13 fold enrichment (6-mer frequency, TF over GST control); binding signal (ELF1): 1.16 fold enrichment (6-mer frequency, TF over GST control); binding signal (EHF): 1.08 fold enrichment (6-mer frequency, TF over GST control); binding signal (SPI1): 1.08 fold enrichment (6-mer frequency, TF over GST control); binding signal (SPIB): 1.19 fold enrichment (6-mer frequency, TF over GST control); binding signal (ELK3): 1.06 fold enrichment (6-mer frequency, TF over GST control); binding signal (FEV): 1.15 fold enrichment (6-mer frequency, TF over GST control); binding signal (ETV5): 1.12 fold enrichment (6-mer frequency, TF over GST control); binding signal (HSF1): 2.07 fold enrichment (6-mer frequency, TF over GST control); binding signal (SPIC): 1.15 fold enrichment (6-mer frequency, TF over GST control); binding signal (ELF4): 1.19 fold enrichment (6-mer frequency, TF over GST control); binding signal (ELK4): 1.15 fold enrichment (6-mer frequency, TF over GST control); binding signal (ETV2): 1.09 fold enrichment (6-mer frequency, TF over GST control); binding signal (CRX): 3.55 fold enrichment (6-mer frequency, TF over GST control); binding signal (ETV1): 1.14 fold enrichment (6-mer frequency, TF over GST control)
